Assay results published in PubChem BioAssay (NCI).
Compounds without any hit were thinned out: in the full panel of roughly 79,000, 15% have a hit. A number with no mark means an inactive call. Active and inactive are the calls of the source. Rule as the data show it: active = growth inhibition above about 70%; inactive = the rest.

Key:
[1] = NCI Yeast Anticancer Drug Screen. Data for the rad50 strain (AID 155);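 also: 0% = growth of vehicle-only cultures of the same strain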; settings: S. cerevisiae rad50 strain growth inhibition, hits give high values
Method in brief: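 Relative growth inhibition (compound vs vehicle) was measured in yeast with a defined repair-gene alteration.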

[2] = NCI Yeast Anticancer Drug Screen. Data for the mec2-1 strain (AID 157); settings: S. cerevisiae mec2-1 strain, hits give high values
Method in brief: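 Readout is yeast growth inhibition, normalised to vehicle-treated controls, in the mec2-1 strain exposed to compound.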

[3] = NCI Yeast Anticancer Drug Screen. Data for the sgs1 mgt1 strain (AID 161);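 also: 0% = growth of cultures given vehicle only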; settings: S. cerevisiae sgs1 mgt1 strain, hits give high values
Method in brief: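 Compounds are added to genetically altered yeast, and growth is compared with cultures given vehicle alone to give percent inhibition.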

[4] = NCI Yeast Anticancer Drug Screen. Data for the cln2 rad14 strain (AID 165);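 also: 0% = growth equal to vehicle treated cultures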; settings: S. cerevisiae cln2 rad14 strain, hits give high values
Method in brief: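 Relative to vehicle controls, growth inhibition of compound-treated cln2 rad14 yeast was recorded.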

[5] = NCI Yeast Anticancer Drug Screen. Data for the bub3 strain (AID 167); settings: S. cerevisiae bub3 mutant strain, hits give high values
Method in brief: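 Screening used yeast with an engineered genetic alteration affecting cell cycle control. Compound-exposed cultures were compared with vehicle cultures, and reduced growth was taken as inhibition.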

[6] = NCI Yeast Anticancer Drug Screen. Data for the mlh1 rad18 strain (AID 175); settings: S. cerevisiae mlh1 rad18 strain growth inhibition, hits give high values
Method in brief: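 Test agents were incubated with a yeast strain of defined genotype (DNA damage repair defect). Inhibition of growth was derived by comparison with vehicle-exposed cultures.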

[7] = at 5.0 µM (retest, dose inferred, filed as 0.5)
[8] = at 50.0 µM (retest, dose inferred, filed as 5.0)

Compound | growth inhibition [1, 7] | growth inhibition [1, 8] | growth inhibition ([1]; at 50.0 µM) | growth inhibition [2, 7] | growth inhibition [2, 8] | growth inhibition ([2]; at 50.0 µM) | growth inhibition [3, 7] | growth inhibition [3, 8] | growth inhibition ([3]; at 50.0 µM) | growth inhibition [4, 7] | growth inhibition [4, 8] | growth inhibition ([4]; at 50.0 µM) | growth inhibition [5, 7] | growth inhibition [5, 8] | growth inhibition ([5]; at 50.0 µM) | growth inhibition [6, 7] | growth inhibition [6, 8] | growth inhibition ([6]; at 50.0 µM)
O=C(CCl)Oc1ccc(Sc2ccc(OC(=O)CCl)cc2)cc1 | 6% | 97% (active) | 98.7% (active) | 12% | 98% (active) | 98.3% (active) | 10% | 97% (active) | 98.8% (active) | 13% | 94% (active) | 96.3% (active) | 1% | 99% (active) | 99.4% (active) | 7% | 99% (active) | 97.9% (active)
C1CCC(CC[N+]23CC[N+](CCC4CCCC4)(CC2)C3)C1 | 1% | 33% | 62.3% | -8% | 34% | -14.4% | 12% | 72% (active) | 45.3% | 2% | 15% | -8.6% | 2% | 25% | 11.6% | 24% | 59% | 40%
C1CCC(CC2CCC(NC3=NCCO3)CC2)CC1 (stereo not given) | -23% | 97% (active) | 88.6% (active) | -12% | 96% (active) | 87.5% (active) | -22% | 99% (active) | 87.2% (active) | -8% | 91% (active) | 88.2% (active) | -35% | 98% (active) | 91.2% (active) | -9% | 99% (active) | 84.3% (active)
CCCCCN(CCC)CCCCCCCCCN1CCCc2cc(OC)ccc21 | -8% | -2% | 97.3% (active) | -6% | -7% | 97.7% (active) | 2% | 2% | 62.9% | -7% | -10% | 97% (active) | -4% | -3% | 91% (active) | -5% | -5% | 98% (active)
Cc1ccc(C)c([N+](=O)[O-])c1 | -2% | 11% | 51.1% | 1% | -2% | 17.6% | -1% | -2% | 13.8% | 1% | 1% | -7.1% | -1% | 1% | 6.25% | 0% | 12% | 28.2%
CC(=O)Nc1n[n+]([O-])c2cc(C)ccc2[n+]1[O-] | 96% (active) | 99% (active) | 99.2% (active) | 96% (active) | 99% (active) | 99.7% (active) | 93% (active) | 99% (active) | 99.4% (active) | 92% (active) | 99% (active) | 99% (active) | 95% (active) | 99% (active) | 99% (active) | 97% (active) | 99% (active) | 99.4% (active)
COC(=O)[C@H]1[C@@H](C(C)C)O[C@@H](C(C)C)O[C@H]1C(F)(F)F | -1% | 2% | 86.7% (active) | -13% | -25% | 92.5% (active) | -14% | -10% | 86.6% (active) | -15% | 1% | 88.5% (active) | -30% | 1% | 88.7% (active) | -15% | -13% | 84.4% (active)
CCCCCCCCN/N=C(/C)CCCCCO | -6% | 4% | -14.2% | 4% | 9% | -11.8% | 1% | 1% | -12.7% | -67% | -2% | 22.8% | 1% | -80% | 15.9% | -1% | -12% | -23.6%
C=CC1(C)CCC2C(=CCC3C2(C)CC(O)C(O)C3(C)COC2OC(CO)C(O)C(O)C2O)C1 (stereo not given) | 1% | 99% (active) | 93.1% (active) | -1% | 100% (active) | 94.1% (active) | -1% | 99% (active) | 94.1% (active) | 1% | 99% (active) | 90.5% (active) | 0% | 99% (active) | 93.6% (active) | 0% | 82% (active) | -41.4%
CCS(=O)(=O)c1ccc(NC(=O)OC2CC(C)CCC2C(C)C)cc1 (stereo not given) | 14% | 90% (active) | 90.5% (active) | 18% | 94% (active) | 91.6% (active) | 15% | 91% (active) | 89.5% (active) | 12% | 91% (active) | 86.7% (active) | 11% | 94% (active) | 90.8% (active) | 20% | 92% (active) | 92.1% (active)
